Biological target: CA4
Experiment: pooled miR-30 sensor sort-seq; sequence = guide strand
Details: shRNA
Further: reference of the scale not given here.

Question: For TTATTTTGGACAGTCCACGTTT, which sensor-assay potency score (higher = more potent) is on record?
Answer: -0.237

Question: ATGTACTATGTGCATCTCCATG was tested. Which sensor-assay potency score (higher = more potent) did it give?
Answer: -2

Question: With TTGAACCTCGTAGCACCAGTGT as the sequence, how does the sensor-assay potency score (higher = more potent) read?
Answer: -1.16

Question: With TTCTCTGTGAAGCTGAATGGGC as the sequence, how does the sensor-assay potency score (higher = more potent) read?
Answer: -0.889

Question: Which sensor-assay potency score (higher = more potent) does the source give for TTTTTGTCCACCTTTGCCTTGG here?
Answer: -0.0193

Question: TGTCGTAGTACAGCTTCTGAGA was tested. Which sensor-assay potency score (higher = more potent) did it give?
Answer: -0.691

Question: For TTCCTTGTCGTAGTACAGCTTC, which sensor-assay potency score (higher = more potent) is on record?
Answer: -0.302

Question: For TTGTCGTAGTACAGCTTCTGAG, which sensor-assay potency score (higher = more potent) is on record?
Answer: -1.18

Question: Which sensor-assay potency score (higher = more potent) does the source give for TTGTTCTCCAGCAACATCATCA here?
Answer: -1.13

Question: TTGCTTCTTATCGTAGCCAGAG was tested. Which sensor-assay potency score (higher = more potent) did it give?
Answer: -0.919

Question: With TTTGCTTCTTATCGTAGCCAGA as the sequence, how does the sensor-assay potency score (higher = more potent) read?
Answer: -0.836

Question: How did the sensor-assay potency score (higher = more potent) turn out when AATTTCGTCTTCAGGGTCCTGG was run?
Answer: 0.0795

Question: Which sensor-assay potency score (higher = more potent) does the source give for TTCTCATCGCAGGTCGGTGTGG here?
Answer: -1.28

Question: Which sensor-assay potency score (higher = more potent) does the source give for TTTTTTGTCCACCTTTGCCTTG here?
Answer: -1.1

Question: With TCACTGTCTGTTCCTTGTCGTA as the sequence, how does the sensor-assay potency score (higher = more potent) read?
Answer: -1.4

Question: Which sensor-assay potency score (higher = more potent) does the source give for TTGACTGGCACCAAGCAGGGGT here?
Answer: -0.145

Question: TTATATGGCAAGTCGGACCAGT was tested. Which sensor-assay potency score (higher = more potent) did it give?
Answer: 0.112

Question: TCCAGCAACATCATCACTGAGT was tested. Which sensor-assay potency score (higher = more potent) did it give?
Answer: -1.67

Question: TTGTCCACCTTTGCCTTGGTGG was tested. Which sensor-assay potency score (higher = more potent) did it give?
Answer: -0.751

Biological target: CA8
Experiment: as above
Details: shRNA

Question: Which sensor-assay potency score (higher = more potent) does the source give for TTTGAGGATAAACTGAAGGTGC here?
Answer: -0.117

Question: For AAATTCTTCTATCTGTAGCTGG, which sensor-assay potency score (higher = more potent) is on record?
Answer: 0.0203

Question: How did the sensor-assay potency score (higher = more potent) turn out when TTAACATGTGTCCTCAGCCTTC was run?
Answer: -1.15

Question: For TTCGAAATTCTTCTATCTGTAG, which sensor-assay potency score (higher = more potent) is on record?
Answer: -0.338

Question: Which sensor-assay potency score (higher = more potent) does the source give for TTTCTTTGGAATATACAGCCAT here?
Answer: 0.203

Question: Which sensor-assay potency score (higher = more potent) does the source give for TAACACATGATATATATTCATA here?
Answer: -0.982

Question: Which sensor-assay potency score (higher = more potent) does the source give for TTTGACTTCAGGATAACCTGAA here?
Answer: 0.794

Question: TGCAACTATGAATCCTAGCAGC was tested. Which sensor-assay potency score (higher = more potent) did it give?
Answer: -0.939

Question: With AATTCTTCTATCTGTAGCTGGG as the sequence, how does the sensor-assay potency score (higher = more potent) read?
Answer: -0.112

Question: With ATTAGCATCAGGAAACACCAGA as the sequence, how does the sensor-assay potency score (higher = more potent) read?
Answer: -0.642

Question: How did the sensor-assay potency score (higher = more potent) turn out when TTAGGTTAATAGGAGACTGGTA was run?
Answer: -0.274

Question: How did the sensor-assay potency score (higher = more potent) turn out when TTGACTTCAGGATAACCTGAAT was run?
Answer: -1.18

Question: For TATAGGACCATTGTCTTCCTCC, which sensor-assay potency score (higher = more potent) is on record?
Answer: -0.229

Question: Which sensor-assay potency score (higher = more potent) does the source give for TATCTGAACAAACAGAGCAATG here?
Answer: -1.69

Question: How did the sensor-assay potency score (higher = more potent) turn out when TTCTTCTATCTGTAGCTGGGAT was run?
Answer: -0.262

Question: With TTGGTGACTTCACAGTCTCGGC as the sequence, how does the sensor-assay potency score (higher = more potent) read?
Answer: -0.936

Question: AAAGCTTTGAAATTAACCGTGT was tested. Which sensor-assay potency score (higher = more potent) did it give?
Answer: 0.986

Question: For AAAAGCTTTGAAATTAACCGTG, which sensor-assay potency score (higher = more potent) is on record?
Answer: -0.175

Question: With TAACCTGAATGGTATGTCCATC as the sequence, how does the sensor-assay potency score (higher = more potent) read?
Answer: -1.33

Question: For TTCATATTAATAACAACTCTGG, which sensor-assay potency score (higher = more potent) is on record?
Answer: -0.115

Question: Which sensor-assay potency score (higher = more potent) does the source give for TATCGGAATAATATCCAGGTGA here?
Answer: -0.367
